PubChem BioAssay AID1159580 (chemical genetic matrix, 2015)
Among all 5,500 compounds or so, about 2,000 (36%) were called active. About 18% were inconclusive and are not listed. Rule as the data show it: active = normalized growth mostly below about 0.91 (no sharp cut-off); inconclusive = no clear call, values can overlap the other calls; inactive = mostly above about 0.92. The list shows a part of the results.

Assay: chemical genetic growth profiling, strain panel (AID 1159580);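 also: tested at 20 µM; growth read once vehicle control cultures reached saturation at 30 °C; 1 = growth at the plate median or of vehicle wells; lower values mean less growth of the strain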
Conditions: growth OD

Measured: normalized growth

CC(C)c1c(O)ccc2c1CCC1C(C)(C)CCC[C@]21C (some centres not stated)
inactive: S. cerevisiae deletion strains, locus YKL068W, active compounds read low 1.03 | S. cerevisiae deletion strains, locus YKR026C, strain gcn3, active compounds read low 0.993 | S. cerevisiae deletion strains, locus YLR357W, strain rsc2, active compounds read low 1.14 | S. cerevisiae deletion strains, locus YLR370C, strain arc18, active compounds read low 1.06 | S. cerevisiae deletion strains, locus YLR384C, strain iki3, active compounds read low 1.01 | S. cerevisiae deletion strains, locus YMR058W, strain fet3, active compounds read low 0.968 | S. cerevisiae deletion strains, locus YMR125W, strain sto1, active compounds read low 0.928 | S. cerevisiae deletion strains, locus YMR231W, strain pep5, active compounds read low 0.93 | S. cerevisiae deletion strains, locus YNL248C, strain rpa49, active compounds read low 0.989 | S. cerevisiae deletion strains, locus YNL322C, strain KRE1 (second series), active compounds read low 1.03 | S. cerevisiae deletion strains, locus YNR049C, strain mso1, active compounds read low 0.994 | S. cerevisiae deletion strains, locus YOL012C, strain htz1 0.469 | S. cerevisiae deletion strains, locus YPL078C, strain atp4, active compounds read low 0.925 | S. cerevisiae deletion strains, locus YPR141C, strain kar3, active compounds read low 1.01
active: S. cerevisiae deletion strains, locus YJR066W, strain TOR1, active compounds read low 0.709 | S. cerevisiae deletion strains, locus YKL009W, strain mrt4, active compounds read low 0.822 | S. cerevisiae deletion strains, locus YKL085W, strain MDH1 (second series), active compounds read low 0.358 | S. cerevisiae deletion strains, locus YKL085W, strain MDH1, active compounds read low 0.358 | S. cerevisiae deletion strains, locus YKL160W, strain elf1, active compounds read low 0.729 | S. cerevisiae deletion strains, locus YKL190W, strain CNB1, active compounds read low 0.0594 | S. cerevisiae deletion strains, locus YKR001C, strain vps1, active compounds read low 0.0785 | S. cerevisiae deletion strains, locus YKR091W, strain srl3, active compounds read low 0.78 | S. cerevisiae deletion strains, locus YLL001W, strain dnm1, active compounds read low 0.819 | S. cerevisiae deletion strains, locus YLL026W, active compounds read low 0.263 | S. cerevisiae deletion strains, locus YLL041C, strain sdh2, active compounds read low 0.55 | S. cerevisiae deletion strains, locus YLR027C, strain aat2, active compounds read low 0.254 | S. cerevisiae deletion strains, locus YLR039C, strain RIC1, active compounds read low 0.127 | S. cerevisiae deletion strains, locus YLR058C, strain SHM2, active compounds read low 0.104 | S. cerevisiae deletion strains, locus YLR102C, strain apc9, active compounds read low 0.214 | S. cerevisiae deletion strains, locus YLR113W, strain HOG1, active compounds read low 0.3 | S. cerevisiae deletion strains, locus YLR221C, strain rsa3, active compounds read low 0.337 | S. cerevisiae deletion strains, locus YLR258W, strain gsy2, active compounds read low 0.343 | S. cerevisiae deletion strains, locus YLR262C, strain YPT6 (second series), active compounds read low 0.146 | S. cerevisiae deletion strains, locus YLR268W, strain sec22, active compounds read low 0.191 | S. cerevisiae deletion strains, locus YLR320W, strain mms22, active compounds read low 0.22 | S. cerevisiae deletion strains, locus YLR342W, strain FKS1 (second series), active compounds read low 0.139 | S. cerevisiae deletion strains, locus YLR342W, strain FKS1, active compounds read low 0.43 | S. cerevisiae deletion strains, locus YLR371W, strain rom2, active compounds read low 0.186 | S. cerevisiae deletion strains, locus YLR418C, strain cdc73, active compounds read low 0.125 | S. cerevisiae deletion strains, locus YML016C, strain PPZ1, active compounds read low 0.438 | S. cerevisiae deletion strains, locus YML032C, strain rad52, active compounds read low 0.315 | S. cerevisiae deletion strains, locus YML120C, strain ndi1, active compounds read low 0.235 | S. cerevisiae deletion strains, locus YML124C, strain tub3, active compounds read low 0.241 | S. cerevisiae deletion strains, locus YMR078C, strain ctf18, active compounds read low 0.211 | S. cerevisiae deletion strains, locus YMR129W, active compounds read low 0.692 | S. cerevisiae deletion strains, locus YMR205C, strain PFK2, active compounds read low 0.305 | S. cerevisiae deletion strains, locus YMR223W, strain ubp8, active compounds read low 0.21 | S. cerevisiae deletion strains, locus YMR307W, strain GAS1, active compounds read low 0.179 | S. cerevisiae deletion strains, locus YNL067W, strain RPL9B, active compounds read low 0.279 | S. cerevisiae deletion strains, locus YNL071W, strain lat1, active compounds read low 0.13 | S. cerevisiae deletion strains, locus YNL128W, strain TEP1, active compounds read low 0.205 | S. cerevisiae deletion strains, locus YNL183C, strain NPR1, active compounds read low 0.627 | S. cerevisiae deletion strains, locus YNL209W, strain ssb2, active compounds read low 0.689 | S. cerevisiae deletion strains, locus YNL233W, strain BNI4, active compounds read low 0.0951 | S. cerevisiae deletion strains, locus YNL250W, strain rad50, active compounds read low 0.786 | S. cerevisiae deletion strains, locus YNL271C, strain bni1, active compounds read low 0.74 | S. cerevisiae deletion strains, locus YNL298W, strain CLA4, active compounds read low 0.636 | S. cerevisiae deletion strains, locus YNL307C, strain MCK1, active compounds read low 0.0705 | S. cerevisiae deletion strains, locus YNL322C, strain KRE1, active compounds read low 0.0898 | S. cerevisiae deletion strains, locus YNR052C, strain pop2, active compounds read low 0.313 | S. cerevisiae deletion strains, locus YOL006C, strain TOP1, active compounds read low 0.227 | S. cerevisiae deletion strains, locus YOL147C, strain pex11, active compounds read low 0.131 | S. cerevisiae deletion strains, locus YOR001W, strain rrp6, active compounds read low 0.556 | S. cerevisiae deletion strains, locus YOR061W, strain CKA2, active compounds read low 0.173 | S. cerevisiae deletion strains, locus YOR069W, strain VPS5, active compounds read low 0.372 | S. cerevisiae deletion strains, locus YOR070C, strain gyp1, active compounds read low 0.157 | S. cerevisiae deletion strains, locus YOR080W, strain dia2, active compounds read low 0.685 | S. cerevisiae deletion strains, locus YOR083W, strain WHI5, active compounds read low 0.424 | S. cerevisiae deletion strains, locus YOR106W, strain vam3, active compounds read low 0.274 | S. cerevisiae deletion strains, locus YOR136W, strain idh2, active compounds read low 0.287 | S. cerevisiae deletion strains, locus YOR144C, strain elg1, active compounds read low 0.295 | S. cerevisiae deletion strains, locus YOR184W, strain ser1, active compounds read low 0.134 | S. cerevisiae deletion strains, locus YOR231W, strain MKK1, active compounds read low 0.366 | S. cerevisiae deletion strains, locus YOR265W, strain rbl2, active compounds read low 0.31 | S. cerevisiae deletion strains, locus YOR270C, strain vph1, active compounds read low 0.632 | S. cerevisiae deletion strains, locus YOR290C, strain snf2, active compounds read low 0.712 | S. cerevisiae deletion strains, locus YOR316C, strain cot1, active compounds read low 0.263 | S. cerevisiae deletion strains, locus YPL051W, strain arl3, active compounds read low 0.322 | S. cerevisiae deletion strains, locus YPL106C, strain sse1, active compounds read low 0.815 | S. cerevisiae deletion strains, locus YPL240C, strain hsp82, active compounds read low 0.29 | S. cerevisiae deletion strains, locus YPL241C, strain CIN2, active compounds read low 0.166 | S. cerevisiae deletion strains, locus YPL256C, strain CLN2, active compounds read low 0.521 | S. cerevisiae deletion strains, locus YPR119W, strain clb2, active compounds read low 0.187 | S. cerevisiae deletion strains, locus YPR163C, strain tif3, active compounds read low 0.187 | S. cerevisiae deletion strains, locus YPR167C, strain met16, active compounds read low 0.139 | S. cerevisiae deletion strains, strain wtn01, active compounds read low 0.132 | S. cerevisiae strains, strain wild type, active compounds read low 0.0726
